Most compounds without a hit are left out; they make up all but 5.2% or so of the library.
GRIN3A LBD mod – binders of NR3A ligand-binding domain, primary screen, biophysical, differential scanning fluorimetry, uHTS | Glutamate receptor ionotropic, NMDA 3A (GRIN3A) ligand-binding domain | NR3A LBD differential scanning fluorimetry, Tm shift; 0% = protein alone, 100% = glycine-bound protein | Tm shift relative to glycine control, % at 25 µM | 340,000 tested, 2.5% active | AID 1259313, 2017;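 active = melting temperature shift of at least 10% of the positive control shift, at one fixed dose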
SKN-1 inh – suppressors of acrylamide-induced Pgst-4::GFP reporter in worms, primary screen, SKN-1 inhibitor project, whole organism, uHTS, GFP/RFP fluorescence ratio, strain VP596 | C. elegans VP596 Pgst-4::GFP/RFP ratio, 24 h | inhibition, % at 21.8 µM | 360,000 tested, 0.49% active | AID 624304, 2012;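 active = interference check ratio from 0.5 to 1.5 plus GFP to RFP signal ratio inhibition reaching or exceeding a fixed threshold, cut at about 30% in these data, passing the limit was not always enough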
SMARCA2 activ – SMARCA2 (BRM) function activators, primary screen, cell-based, luminescence, high throughput; MG213 cells, MMTV-luciferase reporter, dexamethasone, overnight; activation, % at 9.1 µM; 370,000 tested, 1% active; AID 652017, 2013; in the data active = activation above about 7.8%;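 note: 0% = vehicle wells and 100% = reference activator wells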
esBAF inh – Bmi1 luciferase reporter increase in mESCs, primary screen, esBAF inhibitor project, mouse ES cells, Bmi1 luciferase knock-in, single point; reporter increase, % at 12.5 µM; 350,000 tested, 2% active; 24 h; 100% = twice the neutral-well signal; in the data active = activation above about 40%; inconclusive = no clear call, values can overlap the other calls;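 note: 0% = median of the plate's neutral control wells and 100% = double that signal; a rise in the Bmi1 reporter signal indicates esBAF inhibition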
Vif inh – HIV Vif self-association inhibitors, primary screen, imaging, HEK293T, single point; 340,000 tested, 0.35% active; inhibition, % at 7.49 µM; HEK293T cells, Vif self-association by quenched fluorescence, 24 h; AID 602346, 2012; in the data active = inhibition above about 50%, passing the limit was not always enough; inconclusive = no clear call, values can overlap the other calls; inactive = below about 31%
NadD block – inhibitors of S. aureus NadD, primary screen, biochemical, colorimetric, uHTS; Nicotinate-nucleotide adenylyltransferase NadD (Staphylococcus aureus N315); purified NadD enzyme, colorimetric absorbance read-out; inhibition, % at 20 µM; 360,000 tested, 0.78% active; in the data active = inhibition above about 26%
Active calls of the source: *.

`Cc1nc2ccc(NC(=O)c3ccc(S(=O)(=O)N(C)C)cc3)cc2s1` gave GRIN3A LBD mod 10.2*, SKN-1 inh -9.6, SMARCA2 activ 1.5, Vif inh -2.6 and NadD block -6.5.
`CS(=O)(=O)Nc1ccc2c(c1)[C@H]1C[C@@H](CC(=O)NCc3ccccn3)O[C@@H](CO)[C@H]1O2` gave esBAF inh -4.3.
Screening Cc1ccc(-c2noc(-c3cccs3)n2)cc1 returned GRIN3A LBD mod 3.0, SKN-1 inh 67.5*, SMARCA2 activ 2.7, esBAF inh -29.6, Vif inh -6.6 and NadD block -0.4.
For CN(CC(=O)O/N=C(\N)c1ccc([N+](=O)[O-])cc1)S(=O)(=O)c1ccc2ccccc2c1 the results were GRIN3A LBD mod 1.4, SKN-1 inh -4.3, SMARCA2 activ -2.2, esBAF inh -4.3, Vif inh 58.9* and NadD block -7.0.
`O=S(=O)(c1ccc(NC(=S)Nc2ccc3c(c2)OCO3)cc1)N1CCOCC1` gave GRIN3A LBD mod -0.2, SKN-1 inh 9.0, SMARCA2 activ 3.0, esBAF inh 44.6*, Vif inh -13.4 and NadD block -0.9.
`O=C(C[C@H]1CC[C@H](NC(=O)Nc2cc(F)ccc2F)[C@@H](CO)O1)NCc1ccncn1` gave esBAF inh 3.6.
Cc1cc(/C=C2/SC(=S)N(c3cccc(Cl)c3)C2=O)c(C)n1-c1cccnc1 was read as GRIN3A LBD mod 3.5, SKN-1 inh 8.2, SMARCA2 activ -5.7, esBAF inh -16.3 and NadD block 29.6*.
`COc1cccc(Nc2nc3ccccc3nc2NS(=O)(=O)c2ccc(NC(C)=O)cc2)c1` gave GRIN3A LBD mod 22.1*, SKN-1 inh 1.5, Vif inh 1.9 and NadD block 9.7.
Screening c1ccc(N/N=C(\Cc2nc3ccccc3[nH]2)c2ccccc2)cc1 returned GRIN3A LBD mod -2.2, SKN-1 inh 10.2, SMARCA2 activ 2.4, Vif inh -3.6 and NadD block 11.9.
Screening O=C(N/N=C/c1cn(Cc2ccccc2)c2ccccc12)c1ccncc1 returned GRIN3A LBD mod -4.7, SKN-1 inh 3.4, SMARCA2 activ -3.9, esBAF inh -3.1, Vif inh -27.1 and NadD block 0.0.
For Cc1ccc(S(=O)(=O)Nc2ccc3c(c2)C(=O)N([C@H](C)CO)C[C@H](C)[C@@H](CN(C)Cc2ccncc2)OCCCC[C@H](C)O3)cc1 the results were esBAF inh 3.7.
Cc1noc(C)c1S(=O)(=O)N(C)C[C@@H]1Oc2ccc(NC(=O)CCCN(C)C)cc2C(=O)N([C@H](C)CO)C[C@@H]1C was read as esBAF inh 0.5.
`Cc1[nH]c2ccccc2c1/C=N\NC(=O)c1ccccc1Cl` gave SKN-1 inh 11.0, SMARCA2 activ 4.8, esBAF inh -0.1, Vif inh -4.8 and NadD block 3.3.
COc1ccc(C(=O)Nc2ccc(Cl)cn2)cc1Cl was read as GRIN3A LBD mod 29.6*, SKN-1 inh 11.1, SMARCA2 activ 6.7, esBAF inh 68.8*, Vif inh 2.9 and NadD block -1.5.
`COc1ccc(S(=O)(=O)N(C)C[C@@H]2Oc3ccc(NC(=O)CCN4CCOCC4)cc3C(=O)N([C@@H](C)CO)C[C@@H]2C)cc1` gave esBAF inh 1.7.

Screens (PubChem BioAssay)
